Assay results reported in PubChem BioAssay.
Activity calls are given as the source filed them.

experiment: basal HepG2 mitochondrial membrane potential changes, profiling panel, cell-based, JC-1 fluorescence, 24 h, 100 nL compound (AID 1167); conditions: higher = more signal
Also: test concentration not given here.

| SMILES | z-score |
| --- | --- |
| NCCCCCNC(=O)[C@H]1C[C@H]2C(=O)N3CCC[C@H]3C(=O)N2[C@H]1c1cccc(OCCO)c1 | 0.37 |
| COc1ccc([Si](C)(C)[C@@H]2[C@@H](CCO)O[C@]3(C(=O)N(Cc4cccc(NC(=O)[C@H](C)O)c4)c4ccccc43)[C@H]2C)cc1 | -1.37 |
| CCCCN1CC=CC23O[C@@H]4/C=C\CCCOC(=O)C4[C@H]2C(=O)N(CCO)[C@@H]3C1=O (stereo not given in full) | -0.415 |

experiment: basal 3T3-L1 adipocyte mitochondrial potential changes, profiling panel, cell-based, JC-1 fluorescence, 3T3-L1 adipocytes, 24 h, 100 nL compound (AID 1168); conditions: JC-1 mitochondrial fluorescence, higher = more signal, called active from +8 up or from −8 down

| SMILES | z-score |
| --- | --- |
| [N-]=[N+]=NCc1ccccc1[C@@H]1OC(c2ccc(OCCCO)cc2)=N[C@]1(CCS(=O)(=O)c1ccccc1)C(=O)O | -1.02 (inactive) |
| CC1CC/C=C\[C@H]2OC34C=CCN(c5ccc(Cl)cc5)C(=O)[C@H]3N(C(C)CO)C(=O)[C@]4(C)C2C(=O)O1 (stereo not given in full) | -0.29 (inactive) |
| C=CC[C@]1(C(=O)N2CCCCC2)N=C(c2ccc(OCCCO)cc2)O[C@H]1c1ccccc1CN=[N+]=[N-] | 0.32 (inactive) |
| COc1ccc([Si](C)(C)[C@H]2[C@H](CC(=O)N3CCC[C@H]3CO)O[C@@]3(C(=O)N(Cc4ccc(N5CCOC5=O)cc4)c4ccccc43)[C@@H]2C)cc1 | 0.388 (inactive) |
| Cc1cc(C)c(C(O)C2C=CC3C(=O)N(c4ccccc4)C(=O)C3N2Nc2ccccc2F)c(C)c1 (stereo not given) | -0.709 (inactive) |
| CC[C@@H]1O[Si](C(C)C)(C(C)C)c2c1cc(-c1cc(C)c(OC)c(C)c1)nc2-c1ccc(Oc2ccccc2)cc1 | 0.202 (inactive) |
| O[C@@H](Cc1ccccc1)[C@@H](/C=C/C1CC1)N(CC#Cc1ccccc1)Cc1ccccc1Br | -0.344 (inactive) |
